Experimental data reported in PubChem BioAssay.
The source made the active and inactive calls.

Key:
[1] = small-molecule microarray binders of probe aLefty2, primary screen, biochemical, biotinylated probe, 635/667 nm fluorescence (AID 1094); settings: higher = more signal;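 note: score merges spot fluorescence near 667 nm with spot signal-to-noise ratio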
[2] = tested on: Noggin (protein binding on small-molecule microarray); test: Noggin binders on small-molecule microarray, primary screen, biochemical, 635/667 nm fluorescence (AID 1095); settings: 635 nm fluorescence, higher = more signal;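 note: score merges 667 nm feature fluorescence with signal to noise over triplicate slides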
[3] = target: Neurogenic locus notch homolog protein 3 (Homo sapiens) (UniProt Q9UM47); test: NOTCH3 binders on small-molecule microarray, primary screen, biochemical, 635/667 nm fluorescence (AID 1096); settings: NOTCH3 binding, 635 nm fluorescence, higher = more signal
[4] = small-molecule microarray binders of probe aEGFR, primary screen, biochemical, biotinylated probe, 635/667 nm fluorescence (AID 1097); settings: higher = more signal;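 note: probe is a biotinylated anti-EGFR antibody binding compounds printed on slides; score combines fluorescence near 667 nm and signal to noise of each spot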
[5] = tested on: Plasmodium falciparum Sir2 (PF13_0152, Sir2A); test: pfSir2 binders on small-molecule microarrays, primary screen, biochemical, small-molecule microarray, 635 nm fluorescence (AID 1098); settings: small-molecule microarray binding, fluorescence 635 nm; higher = more signal;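 note: score merges spot fluorescence intensity with its signal-to-noise ratio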
[6] = small-molecule microarray binders of probe aDKK1, primary screen, biochemical, biotinylated probe, 635/667 nm fluorescence (AID 1099); settings: higher = more signal;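 note: score merges 667nm spot fluorescence with signal to noise across triplicate slides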
[7] = small-molecule microarray binders of probe aCHRDL2, primary screen, biochemical, biotinylated probe, 635/667 nm fluorescence (AID 1100); settings: higher = more signal
[8] = splicing luciferase reporter signal modulators, primary screen, spliceosome inhibition project, cell-based, HEK293, splice +/- reporter (AID 1101); settings: luminescence, 24 h, higher = more signal, called active from +8 up or from −8 down;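 note: HEK293 cells carrying a splicing-competent luciferase reporter gene; test concentration not given here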
[9] = target: Fibroblast growth factor 10 (Homo sapiens) (UniProt O15520); test: FGF10 binders on small-molecule microarrays, primary screen, biochemical, small-molecule microarray, 635 nm fluorescence (AID 1102); settings: FGF10 binding, fluorescence 635 nm, higher = more signal
[10] = tested on: glycogen synthase kinase-3 (GSK3A per assay name; protocol says GSK3B); test: GSK3 binders on small-molecule microarrays, primary screen, biochemical, small-molecule microarray, 635 nm fluorescence, GSK3A (AID 1103); settings: small-molecule microarray binding, fluorescence 635 nm; higher = more signal; note: the record names both GSK3A and GSK3B
[11] = target: Epidermal growth factor receptor (Homo sapiens) (UniProt P00533); test: EGFR binders on small-molecule microarrays, primary screen, biochemical, small-molecule microarray, 635 nm fluorescence (AID 1104); settings: EGFR binding, higher = more signal;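 note: score merges 667 nm emission intensity with spot signal to noise over triplicate slides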
[12] = target: Follistatin-related protein 3 (Homo sapiens) (UniProt O95633); test: FSTL3 binders on small-molecule microarrays, primary screen, biochemical, small-molecule microarray, 635 nm fluorescence (AID 1105); settings: FSTL3 binding, higher = more signal;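 note: score merges emission near 667 nm and signal to noise per printed spot across three slides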
[13] = target: Dickkopf-related protein 1 (Homo sapiens) (UniProt O94907); test: DKK1 binders on small-molecule microarrays, primary screen, biochemical, small-molecule microarray, 635 nm fluorescence scan (AID 1106); settings: DKK1 binding, higher = more signal;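 note: score merges emission near 667 nm with signal to noise over three replicate slides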
[14] = tested on: Inhibin beta A chain (activin A); test: INHBA (activin A) binders on microarrays, primary screen, biochemical, small-molecule microarray, 635 nm fluorescence scan (AID 1107); settings: small-molecule microarray binding, higher = more signal;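 note: mouse activin A protein probed at 4.33 µg/mL on printed slides; score merges bound-protein fluorescence near 667 nm with spot signal-to-noise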
[15] = tested on: Human papillomavirus type 1a protein E7 (residues 44-93); test: HPV1a E7 fragment binders on microarrays, primary screen, biochemical, small-molecule microarray, residues 44-93, 635 nm fluorescence (AID 1108); settings: small-molecule microarray binding, fluorescence 635 nm; higher = more signal;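 note: E7 fragment applied at 1 µg/mL in TBST for 1 h at 4 C; score combines spot fluorescence with its signal to noise ratio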
[16] = modulators of HCV replicon luciferase signal, primary screen, HCV replication inhibitor project, Huh7 cells, luciferase reporter (AID 1109); settings: 48 h, higher = more signal;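 note: huh7 hepatoma cells harbouring a luciferase neomycin HCV replicon reporter; luciferase luminescence as measure of HCV replicon replication; test concentration not given here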
[17] = target: Left-right determination factor 2 (Homo sapiens) (UniProt O00292); test: LEFTY2 binders on small-molecule microarrays, primary screen, biochemical, small-molecule microarray, 635 nm fluorescence scan (AID 1110); settings: LEFTY2 binding, higher = more signal
[18] = target: Calmodulin-1 (Homo sapiens) (UniProt P0DP23); test: CALM1 binders on microarrays, EGTA buffer, profiling panel, biochemical, small-molecule microarray, Cy5-labelled CALM1 (AID 1111); settings: Cy5-CALM1 binding fluorescence, higher = more signal;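 note: labelled calmodulin applied in Tris saline Tween buffer holding calcium plus EGTA and DTT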
[19] = target: Calmodulin-1 (Homo sapiens) (UniProt P0DP23); test: calcium-bound CALM1 binders on microarrays, profiling panel, artefact control for SMM control-protein annotation, biochemical, small-molecule microarray, Cy5-labelled CALM1, plus calcium (AID 1112); settings: Cy5-CALM1 binding fluorescence, higher = more signal;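 note: score merges spot fluorescence with signal to noise from triplicate slides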
[20] = small-molecule microarray binders of probe aWnt5a, primary screen, biochemical, biotinylated probe, 635/667 nm fluorescence (AID 1113); settings: higher = more signal;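 note: score merges 667 nm fluorescence intensity with signal-to-noise per printed feature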

Chain of Follistatin-related protein 3 (Homo sapiens) (O95633 whole entry, looked up): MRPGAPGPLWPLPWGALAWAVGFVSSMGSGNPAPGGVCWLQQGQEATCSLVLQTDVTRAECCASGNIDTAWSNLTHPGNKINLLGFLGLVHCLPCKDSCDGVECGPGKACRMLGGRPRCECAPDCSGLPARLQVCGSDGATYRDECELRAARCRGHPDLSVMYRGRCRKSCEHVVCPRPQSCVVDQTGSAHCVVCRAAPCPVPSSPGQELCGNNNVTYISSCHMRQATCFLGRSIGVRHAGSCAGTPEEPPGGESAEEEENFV
Chain of Left-right determination factor 2 (Homo sapiens) (O00292 whole entry, looked up): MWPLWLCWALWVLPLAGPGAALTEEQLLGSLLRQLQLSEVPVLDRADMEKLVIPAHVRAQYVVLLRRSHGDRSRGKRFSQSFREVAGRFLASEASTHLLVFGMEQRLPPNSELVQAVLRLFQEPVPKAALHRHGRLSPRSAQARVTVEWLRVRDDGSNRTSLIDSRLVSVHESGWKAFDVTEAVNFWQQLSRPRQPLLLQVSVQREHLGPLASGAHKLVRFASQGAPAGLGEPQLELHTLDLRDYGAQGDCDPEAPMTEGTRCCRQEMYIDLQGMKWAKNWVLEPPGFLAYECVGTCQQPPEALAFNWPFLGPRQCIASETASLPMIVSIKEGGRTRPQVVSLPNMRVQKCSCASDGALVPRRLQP
Chain of Neurogenic locus notch homolog protein 3 (Homo sapiens) (Q9UM47 whole entry, looked up): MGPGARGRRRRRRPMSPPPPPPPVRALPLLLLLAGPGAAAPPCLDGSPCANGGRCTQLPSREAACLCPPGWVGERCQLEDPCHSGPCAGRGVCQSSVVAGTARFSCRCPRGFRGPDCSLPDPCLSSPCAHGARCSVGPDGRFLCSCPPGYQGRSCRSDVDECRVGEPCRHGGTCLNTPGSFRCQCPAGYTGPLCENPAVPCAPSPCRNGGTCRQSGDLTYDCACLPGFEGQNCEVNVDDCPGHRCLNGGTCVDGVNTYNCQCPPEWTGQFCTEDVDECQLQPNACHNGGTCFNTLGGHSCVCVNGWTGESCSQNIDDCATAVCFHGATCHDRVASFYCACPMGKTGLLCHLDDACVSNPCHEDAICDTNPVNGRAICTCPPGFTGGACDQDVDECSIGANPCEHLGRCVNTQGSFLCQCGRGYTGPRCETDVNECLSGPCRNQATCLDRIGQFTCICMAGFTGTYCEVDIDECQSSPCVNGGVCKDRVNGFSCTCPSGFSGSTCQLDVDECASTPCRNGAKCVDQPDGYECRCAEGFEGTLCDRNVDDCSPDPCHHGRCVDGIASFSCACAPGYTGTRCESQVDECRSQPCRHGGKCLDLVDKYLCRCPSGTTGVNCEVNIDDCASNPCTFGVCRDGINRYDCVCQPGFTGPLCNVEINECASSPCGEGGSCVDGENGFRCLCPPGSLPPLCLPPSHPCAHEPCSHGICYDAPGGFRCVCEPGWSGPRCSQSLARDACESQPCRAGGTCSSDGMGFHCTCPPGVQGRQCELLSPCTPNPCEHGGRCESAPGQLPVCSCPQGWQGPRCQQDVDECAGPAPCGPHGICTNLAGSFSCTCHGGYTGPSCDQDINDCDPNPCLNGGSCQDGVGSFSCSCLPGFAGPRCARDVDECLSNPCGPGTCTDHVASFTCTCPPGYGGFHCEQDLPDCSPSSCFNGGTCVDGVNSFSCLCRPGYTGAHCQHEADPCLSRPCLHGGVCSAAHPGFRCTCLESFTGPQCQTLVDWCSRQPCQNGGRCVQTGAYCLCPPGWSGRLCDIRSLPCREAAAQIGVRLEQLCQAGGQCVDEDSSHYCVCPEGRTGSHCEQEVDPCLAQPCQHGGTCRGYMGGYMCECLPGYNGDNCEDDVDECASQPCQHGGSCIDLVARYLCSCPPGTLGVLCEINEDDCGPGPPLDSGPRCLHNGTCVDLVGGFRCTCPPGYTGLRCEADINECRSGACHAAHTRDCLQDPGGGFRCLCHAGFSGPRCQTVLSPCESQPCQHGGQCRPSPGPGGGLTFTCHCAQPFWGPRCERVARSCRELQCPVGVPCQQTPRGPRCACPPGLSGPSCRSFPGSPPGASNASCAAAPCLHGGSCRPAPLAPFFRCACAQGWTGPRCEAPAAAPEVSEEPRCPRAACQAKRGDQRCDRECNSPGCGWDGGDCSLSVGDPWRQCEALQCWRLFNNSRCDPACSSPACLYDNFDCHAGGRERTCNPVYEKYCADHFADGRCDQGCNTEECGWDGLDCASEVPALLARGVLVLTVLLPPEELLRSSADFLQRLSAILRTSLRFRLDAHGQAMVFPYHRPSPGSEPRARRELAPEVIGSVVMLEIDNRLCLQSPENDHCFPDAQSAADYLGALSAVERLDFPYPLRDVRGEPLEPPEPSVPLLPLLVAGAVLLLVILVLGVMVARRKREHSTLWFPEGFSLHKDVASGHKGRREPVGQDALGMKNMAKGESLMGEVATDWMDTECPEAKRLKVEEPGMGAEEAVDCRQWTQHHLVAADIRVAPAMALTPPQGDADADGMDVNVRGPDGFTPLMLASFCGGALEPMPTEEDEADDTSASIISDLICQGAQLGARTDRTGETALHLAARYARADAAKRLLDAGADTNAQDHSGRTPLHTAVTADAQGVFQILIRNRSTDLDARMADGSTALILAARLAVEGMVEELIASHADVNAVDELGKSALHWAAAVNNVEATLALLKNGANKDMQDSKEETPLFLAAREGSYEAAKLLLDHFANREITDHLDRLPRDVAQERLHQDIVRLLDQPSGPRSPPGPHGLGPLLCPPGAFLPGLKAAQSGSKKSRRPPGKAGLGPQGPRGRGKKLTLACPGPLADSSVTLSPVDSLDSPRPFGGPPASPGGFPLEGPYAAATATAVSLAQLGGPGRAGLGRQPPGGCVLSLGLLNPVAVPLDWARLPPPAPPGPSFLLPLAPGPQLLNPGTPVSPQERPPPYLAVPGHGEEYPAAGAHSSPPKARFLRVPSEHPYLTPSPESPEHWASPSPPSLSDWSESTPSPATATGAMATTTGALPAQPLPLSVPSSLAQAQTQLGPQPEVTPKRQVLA
Chain of Epidermal growth factor receptor (Homo sapiens) (P00533 whole entry, looked up): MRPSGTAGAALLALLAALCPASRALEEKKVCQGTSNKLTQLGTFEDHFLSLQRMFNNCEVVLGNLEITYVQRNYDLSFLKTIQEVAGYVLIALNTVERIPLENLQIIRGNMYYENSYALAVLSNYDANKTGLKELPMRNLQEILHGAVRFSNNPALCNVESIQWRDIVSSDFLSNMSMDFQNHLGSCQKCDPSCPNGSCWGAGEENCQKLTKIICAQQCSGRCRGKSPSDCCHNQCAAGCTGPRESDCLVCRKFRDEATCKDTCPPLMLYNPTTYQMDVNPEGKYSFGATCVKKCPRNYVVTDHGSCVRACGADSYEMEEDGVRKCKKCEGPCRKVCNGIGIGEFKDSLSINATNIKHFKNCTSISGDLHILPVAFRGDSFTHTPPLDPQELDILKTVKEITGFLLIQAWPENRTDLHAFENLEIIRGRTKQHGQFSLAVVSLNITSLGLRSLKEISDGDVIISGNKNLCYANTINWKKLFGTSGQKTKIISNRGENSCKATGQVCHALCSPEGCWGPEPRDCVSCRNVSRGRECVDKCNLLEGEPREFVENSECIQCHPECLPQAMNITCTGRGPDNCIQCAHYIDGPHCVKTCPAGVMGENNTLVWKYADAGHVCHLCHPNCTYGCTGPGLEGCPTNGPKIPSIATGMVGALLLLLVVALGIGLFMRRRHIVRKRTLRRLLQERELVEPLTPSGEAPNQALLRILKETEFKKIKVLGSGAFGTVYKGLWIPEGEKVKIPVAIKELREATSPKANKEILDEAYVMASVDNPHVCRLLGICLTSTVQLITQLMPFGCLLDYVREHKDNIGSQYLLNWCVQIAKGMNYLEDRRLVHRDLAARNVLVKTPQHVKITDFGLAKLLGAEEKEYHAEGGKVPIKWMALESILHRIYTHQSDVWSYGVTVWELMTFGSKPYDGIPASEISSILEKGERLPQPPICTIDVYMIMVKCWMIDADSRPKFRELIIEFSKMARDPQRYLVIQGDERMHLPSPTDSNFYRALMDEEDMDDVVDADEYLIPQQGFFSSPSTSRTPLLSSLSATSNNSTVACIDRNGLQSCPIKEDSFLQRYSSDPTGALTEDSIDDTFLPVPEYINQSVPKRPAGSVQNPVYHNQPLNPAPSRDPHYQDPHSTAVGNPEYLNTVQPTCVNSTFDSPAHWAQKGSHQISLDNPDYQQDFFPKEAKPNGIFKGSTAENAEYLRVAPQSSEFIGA
Chain of Dickkopf-related protein 1 (Homo sapiens) (O94907 whole entry, looked up): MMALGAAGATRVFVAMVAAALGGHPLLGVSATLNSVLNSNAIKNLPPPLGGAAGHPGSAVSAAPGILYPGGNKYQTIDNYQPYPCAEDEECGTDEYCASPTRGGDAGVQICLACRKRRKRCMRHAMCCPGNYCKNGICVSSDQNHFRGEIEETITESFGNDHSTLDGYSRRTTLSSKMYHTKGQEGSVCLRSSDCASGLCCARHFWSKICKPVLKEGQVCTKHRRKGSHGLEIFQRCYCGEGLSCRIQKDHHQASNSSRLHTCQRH
Chain of Fibroblast growth factor 10 (Homo sapiens) (O15520 whole entry, looked up): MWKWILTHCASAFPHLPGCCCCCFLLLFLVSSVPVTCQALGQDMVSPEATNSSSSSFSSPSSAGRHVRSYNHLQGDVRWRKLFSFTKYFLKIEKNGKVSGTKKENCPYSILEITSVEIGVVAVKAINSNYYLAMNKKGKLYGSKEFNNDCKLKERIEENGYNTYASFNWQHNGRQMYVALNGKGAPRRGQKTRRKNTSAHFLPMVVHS

Row | SMILES | composite z-score [1] | composite z-score [2] | composite z-score [3] | composite z-score [4] | composite z-score [5] | composite z-score [6] | composite z-score [7] | z-score [8] | composite z-score [9] | composite z-score [10] | composite z-score [11] | composite z-score [12] | composite z-score [13] | composite z-score [14] | composite z-score [15] | z-score [16] | composite z-score [17] | composite z-score [18] | composite z-score [19] | composite z-score [20]
1 | CN1C=C(C(=O)OCCS(C)(=O)=O)C(C(=O)OCCS(C)(=O)=O)=CC(CCCO)=CC1c1cccs1 (stereo not given) | 0.022 | 0.774 | 0.774 | -0.0659 | -0.122 | -0.18 | -0.707 | -0.601 (inactive) | 0.395 | 0.891 | 0.56 | 0.663 | 0.537 | -0.558 | 0.358 | -0.911 | 0.716 | -0.524 | -0.676 | -0.0161
2 | COc1ccc(CCNC(=O)[C@@]2(Sc3ccc(C)cc3)CC(=O)N(Cc3ccccc3)[C@@H]2c2ccc(CO)cc2I)cc1 | -0.337 | -0.814 | -0.915 | -0.119 | 1.16 | -0.0607 | 0.566 | -1.24 (inactive) | -0.553 | -0.407 | -0.46 | 0.149 | 0.0928 | 0.761 | 0.152 | -2.18 | -1.46 | -0.615 | -0.0032 | -0.17
3 | C=C(COC)C(=O)CC[C@H](OC(=O)c1cccnc1)c1cccc(OCCO)c1 | 0.649 | 1.29 | 0.176 | 0.431 | 0.935 | 0.706 | 0.169 | -0.686 (inactive) | 1.09 | 0.538 | 0.041 | 0.431 | 0.994 | 1.23 | -0.298 | -0.87 | 0.203 | -0.638 | -0.282 | 0.506
4 | C=CC[C@]1(C(=O)N(C)C)N=C(c2ccc(OCCCO)cc2)O[C@H]1c1ccccc1CN=[N+]=[N-] | 0.186 | 0.0301 | 0.893 | 0.188 | 1.27 | 1.68 | 1.09 | -0.0363 (inactive) | 0.698 | 1.32 | 0.0528 | 0.513 | 0.328 | 1.43 | 0.923 | -2.44 | 0.447 | 2.17 | 1.17 | 0.0324
5 | CCCCCN1CC=CC23O[C@@H]4/C=C\CCC(C)OC(=O)C4[C@H]2C(=O)N(CCO)[C@@H]3C1=O (stereo not given in full) | -0.139 | -1.36 | -0.728 | -0.317 | 1.3 | -0.205 | 0.791 | -0.688 (inactive) | -0.825 | -0.413 | -1.81 | -1.13 | -1.2 | 1.57 | 0.408 | 0.382 | -1.43 | -0.659 | -0.295 | -0.176
6 | C=CC[C@@]1(C(=O)NCc2ccccc2)N=C(c2ccc(OCCCO)cc2)O[C@@H]1c1ccccc1 | 0.195 | -0.469 | 0.311 | -0.147 | 1.54 | 0.787 | 1.31 | -1.19 (inactive) | -0.28 | 0.659 | -1.08 | -0.571 | -0.918 | 0.997 | 0.483 | -3.03 | -0.762 | 1.68 | 0.369 | -0.101
7 | CC(=O)OC(C/C=C\B1OC(C)(C)C(C)(C)O1)c1ccccc1 (stereo not given) | -0.0231 | -0.502 | -0.761 | -0.268 | -0.552 | -0.264 | 0.281 | -2.42 (inactive) | -0.704 | -0.138 | 0.247 | 0.173 | 0.0618 | 1.38 | -0.328 | 0.386 | 0.149 | -1.33 | -0.664 | -0.152
8 | COCCCNC(=O)[C@@]1(CCS(=O)(=O)c2ccccc2)N=C(c2ccc(OCCCO)cc2)O[C@H]1c1ccccc1CN=[N+]=[N-] | 0.568 | 1.9 | 1.07 | 0.242 | 1.14 | 1.17 | 1.12 | -0.594 (inactive) | 1.14 | 1.31 | 0.184 | 0.847 | 0.245 | 1.22 | 1.13 | -2.04 | 0.266 | 2.02 | 0.986 | 0.183
9 | C=CCOC(=O)[C@H]1[C@@H]2C(=O)O[C@@H](c3ccccc3)[C@@H](c3ccccc3)N2[C@@H](c2ccc(OCCOC(=O)[C@H]3C[C@H]4C(=O)N5CCC[C@H]5C(=O)N4[C@H]3c3cccc(OCCO)c3)cc2)[C@]12C(=O)Nc1ccccc12 | 0.103 | 1.54 | 1.04 | -0.0828 | 1.52 | -0.125 | 0.297 | -0.676 (inactive) | 0.795 | 1.31 | 0.649 | 0.978 | 0.732 | 0.186 | 1.05 | -1.01 | 0.427 | 0.384 | 0.0829 | -0.0607
10 | COC(=O)c1c(CC[C@@H](CO)NC(=O)Nc2ccc(OC)cc2)oc(C(=O)Cc2ccccc2)c1C(=O)OC | -0.0233 | 0.414 | 0.101 | -0.0252 | 1.36 | 0.0707 | -0.0477 | -0.487 (inactive) | 0.394 | 0.618 | 0.0445 | 0.325 | 0.353 | 0.306 | 0.316 | 0.685 | 0.239 | -0.315 | -0.464 | -0.0445
11 | COCCOC(=O)N1C(=O)[C@@]2(c3ccccc31)[C@H](C(=O)Nc1nc3ccccc3s1)[C@H]1C(=O)O[C@H](c3ccccc3)[C@H](c3ccccc3)N1[C@@H]2c1ccc(O)cc1 | 0.219 | 0.565 | 1.1 | 0.254 | 1.05 | 0.356 | 0.361 | -1.56 (inactive) | 0.998 | 1.29 | 0.534 | 0.775 | 0.709 | 0.927 | 1.1 | -2.04 | 1.02 | 1.74 | 1.07 | 0.0044
12 | CC(C)C(CO)N1C(=O)[C@@H]2C3C(=O)OCCC/C=C\[C@H]3OC23C=CCN(C(C)C)C(=O)[C@@H]13 (stereo not given in full) | 0.727 | -0.868 | -0.134 | -0.188 | 1.86 | -0.191 | 0.481 | -0.895 (inactive) | -0.547 | -0.875 | -1.2 | -0.826 | -0.868 | 0.968 | -0.359 | -0.069 | -0.73 | -0.467 | -0.14 | -0.221
13 | [N-]=[N+]=Nc1ccccc1[C@H]1OC(c2ccc(OCCCO)cc2)=N[C@@]1(Cc1ccccc1)C(N)=O | 0.789 | 0.49 | 1.09 | 0.441 | 0.929 | 1.46 | 1.23 | -1.86 (inactive) | 1.09 | 1.28 | 0.13 | 1.09 | 0.0868 | 1.43 | 1.33 | -0.742 | 0.172 | 2.26 | 1.12 | 0.0998
14 | COCCOC(=O)N1C(=O)[C@@]2(c3cc(C#CC4(O)CCCCCC4)ccc31)[C@H](C(=O)NC[C@H](O)c1ccccc1)[C@H]1C(=O)O[C@H](c3ccccc3)[C@H](c3ccccc3)N1[C@@H]2c1ccccc1OCCO | 0.101 | 1.3 | 1.04 | 0.0343 | 1.27 | 0.145 | 0.348 | -0.747 (inactive) | 1.15 | 1.31 | 0.479 | 1.33 | 0.95 | 0.158 | 0.726 | -2.56 | 0.678 | 1.18 | 0.0465 | -0.129
15 | COCCCNC(=O)[C@@]1(Cc2ccccc2)N=C(c2ccc(OCCCO)cc2)O[C@H]1c1ccccc1N=[N+]=[N-] | 0.612 | 1.89 | 0.773 | 0.247 | 0.481 | 1.22 | 1.19 | -1.3 (inactive) | 1.2 | 1.24 | -0.176 | 0.176 | 0.101 | 1.31 | 0.175 | -2.59 | -0.151 | 1.05 | 0.945 | 0.115
16 | C=CCNC(=O)[C@@H]1[C@H]2C(=O)O[C@H](c3ccccc3)[C@H](c3ccccc3)N2[C@H](c2ccc(O)cc2)[C@@]12C(=O)Nc1ccccc12 | -0.189 | 0.855 | 0.31 | -0.129 | 0.442 | -0.0741 | 0.363 | 0.633 (inactive) | 0.237 | -0.608 | -1.14 | 0.133 | 0.131 | -0.287 | 0.197 | -0.603 | -1.01 | 0.439 | 0.259 | -0.0758
